Compounds with a hit are over-represented: about 15% of the library has one in this group of screens.
Pf growth 96h: P. falciparum growth inhibition at 96 hour, primary screen for plastid delayed-death inhibitors | P. falciparum luciferase reporter growth, 96 h | Potency, µM (top dose mostly 28.7 µM), most hits filed as inhibitors | 320,000 compounds, 6.9% hits | AID 504834
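Two-generation exposure (96 h) targets delayed-death phenotype. Reporter parasites carrying integrated firefly luciferase, in red cells at 2% hematocrit and 0.05% parasitemia final, kept at 37 C, 5% CO2; luminescence loss indicates inhibition.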
SARS PLP yeast: inhibitors of SARS-CoV papain-like protease in yeast; 330,000 compounds, 0.19% hits; Potency, µM (series often up to 32.9 µM), usual class: activators; S. cerevisiae expressing SARS-CoV PLpro, growth rescue; AID 485353; calls by dose curve; further: nearly all actives have a fitted effect of over 55% in size
HCMV antiviral: blocks human cytomegalovirus replication; HFF cells, HCMV-luciferase reporter, 72 h; hits give low values; activity change, negative = inhibition, % at 57.5 µM; 410,000 compounds, 4.5% hits; AID 1259415; in the data active means activity change below about -60%; inconclusive means no clear call, values can overlap the other calls; inactive means above about -39%
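Inhibition of viral replication was scored as loss of reporter luminescence in HFFs infected with HCMV-luciferase (MOI 1 PFU/cell) for 72 h; compounds tested at 2 doses, normalized to buffer and Salinomycin controls.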
HCV inh: HCV inhibition; Potency, µM (titrated, usually from 41.8 µM), most hits filed as inhibitors; 340,000 compounds, 3.4% hits; Huh7.5.1 HCVcc-Cre infection, luciferase reporter, 44 h
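Reporter virus HCVcc-Cre (~0.5 moi) infects cells exposed to compound; seeding density 1,000 cells/well with 4 h settling beforehand. Luminescence, 15 sec read, taken 44 h post-infection following a 15 min RT substrate incubation.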
Pf growth 48h: P. falciparum growth inhibition at 48 hours (one generation); 310,000 compounds, 5.9% hits; Potency, µM (highest dose often 28.7 µM), actives largely listed as inhibitors; P. falciparum luciferase growth in erythrocytes, 48 h
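Read-out is firefly luciferase luminescence from an integrated reporter in P. falciparum, so falling signal marks reduced parasite growth. Infected erythrocytes were at 2% hematocrit and 0.1% parasitemia (final) in Albumax-supplemented RPMI 1640.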
Sm TGR inh: blocks Schistosoma mansoni thioredoxin glutathione reductase; purified TGR, DTNB reduction, TNB absorbance 405 nm; Potency, µM (series often up to 114 µM), hits mostly inhibitors; 360,000 compounds, 3% hits; AID 485364; Q962Y6; further: nearly all actives have a fitted effect of over 60% in size
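Kinetic colorimetric format: TGR-catalysed, NADPH-driven DTNB reduction monitored via TNB absorbance. Enzyme dispensed at 20 nM; compound exposure 15 min at room temperature before reaction start.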
Hits are given with their value. Unless noted, the call rests on the fitted dose curve; in most records, active means well fitted curve in the direction sought with a large enough effect; inconclusive means small, poorly fitted or top-dose-only effect, or another doubt; inactive means no such curve, though single readings can be large; an effect the other way counts as inactive or inconclusive.

Results for Cc1cc(C(F)(F)F)nn1-c1nc(-c2ccccc2)cc(C(F)(F)F)n1 ?
HCMV antiviral: inactive; Sm TGR inh: inactive

What do the screens show for `Cc1ccc(CNC(=O)CCC2CCCN(Cc3ccc4cccc(F)c4n3)C2)o1` (stereo unspecified)?
Pf growth 96h: inconclusive; SARS PLP yeast: inactive; HCMV antiviral: inactive; HCV inh: inactive; Pf growth 48h: inactive; Sm TGR inh: 39.8µM

How did Cc1ccc(CN(Cc2ccco2)c2cnc(S(C)(=O)=O)nc2C(=O)Nc2ccccc2Br)o1 do in these assays?
HCMV antiviral: inactive; Sm TGR inh: inactive

Results for Cc1nc(Oc2ccccc2)c2ccccc2n1 ?
Pf growth 96h: inactive; SARS PLP yeast: inactive; HCMV antiviral: inactive; HCV inh: inactive; Pf growth 48h: inactive; Sm TGR inh: inactive

How did CCCCOCCCNC(=O)C[C@@H]1C[C@@]2(C(=O)OC)CC(C)(C)CC=C2N(Cc2cccc3ccccc23)C1=O do in these assays?
HCMV antiviral: inactive

What do the screens show for `Cc1ccc2c(C)nc(N/C(N)=N/S(=O)(=O)c3ccccc3)nc2c1`?
Pf growth 96h: inconclusive; SARS PLP yeast: inactive; HCMV antiviral: inactive; HCV inh: inactive; Pf growth 48h: inactive; Sm TGR inh: inactive

Results for Fc1ccc(C2=CCN(C(c3cccs3)c3nnnn3CCc3ccccc3)CC2)cc1 (stereo unspecified) ?
SARS PLP yeast: inactive; HCMV antiviral: inconclusive; HCV inh: inconclusive; Pf growth 48h: inactive; Sm TGR inh: inactive

What do the screens show for `C=CCn1c(Cc2ccccc2)nnc1SCc1nc2ccccc2c(=O)[nH]1`?
Pf growth 96h: inactive; SARS PLP yeast: inactive; HCMV antiviral: inactive; HCV inh: inactive; Pf growth 48h: inactive; Sm TGR inh: inactive

How did NNC(=O)CN1C(c2cccc(Cl)c2)=Nc2ccc(Br)cc2C1c1ccccc1 (stereo unspecified) do in these assays?
Pf growth 96h: inactive; SARS PLP yeast: inactive; HCMV antiviral: inactive; HCV inh: inactive; Pf growth 48h: 1.85µM; Sm TGR inh: inactive

What do the screens show for `COc1ccccc1N1CCN(C(=O)c2cc3cc(F)ccc3[nH]2)CC1`?
Pf growth 96h: inconclusive; SARS PLP yeast: inactive; HCMV antiviral: inactive; HCV inh: inactive; Pf growth 48h: inconclusive; Sm TGR inh: inactive

What do the screens show for `Cc1cc(C(=O)COc2cccc(-n3cnnn3)c2)c(C)n1-c1ccccc1`?
Pf growth 96h: inactive; SARS PLP yeast: inactive; HCMV antiviral: inactive; HCV inh: 1µM; Pf growth 48h: inconclusive; Sm TGR inh: inconclusive

Results for CN(C)c1ccc(C(CNS(=O)(=O)c2ccc(Cl)cc2)N2CCCC2)cc1 (stereo unspecified) ?
HCMV antiviral: inactive; Sm TGR inh: inactive

How did Oc1cc(OCc2ccccc2)ccc1-c1[nH]ncc1-c1ccccc1 do in these assays?
Pf growth 96h: inconclusive; SARS PLP yeast: inactive; HCMV antiviral: inconclusive; HCV inh: inactive; Pf growth 48h: inconclusive; Sm TGR inh: inactive

What do the screens show for `O=C(COc1coc(CN2CCc3ccccc3C2)cc1=O)Nc1ccc(Cl)cc1`?
Pf growth 96h: inactive; SARS PLP yeast: inactive; HCMV antiviral: inactive; HCV inh: inactive; Pf growth 48h: inconclusive; Sm TGR inh: inactive

What do the screens show for `CCCN(C(=O)Cn1ncc2c([nH]c3ccccc32)c1=O)c1ccc(F)cc1`?
HCMV antiviral: inactive; Sm TGR inh: inactive

Results for O=C(Nc1nc2c(Br)cc(Br)cc2c(=O)s1)C1CCC1 ?
Pf growth 96h: inactive; SARS PLP yeast: inactive; HCMV antiviral: inactive; HCV inh: inactive; Pf growth 48h: 2.3µM; Sm TGR inh: inactive

Results for COc1cccc(-c2nn(C)c3sc(C(=O)NCc4ccc(C)o4)cc23)c1 ?
Pf growth 96h: inconclusive; SARS PLP yeast: inactive; HCMV antiviral: inactive; HCV inh: 2.82µM; Pf growth 48h: inconclusive; Sm TGR inh: 8.91µM

Results for O=C(c1ccc2c(c1)OCO2)N1CCN(c2ccc(C(F)(F)F)cn2)CC1 ?
Pf growth 96h: inactive; SARS PLP yeast: inactive; HCMV antiviral: inconclusive; HCV inh: inconclusive; Pf growth 48h: inactive; Sm TGR inh: inactive

How did CC(C)[C@@]1(c2ccc(Cl)cc2)ON(c2ccccc2C(F)(F)F)C1=O do in these assays?
Pf growth 96h: 2.3µM; SARS PLP yeast: inactive; HCV inh: inactive; Pf growth 48h: 2.1µM; Sm TGR inh: inactive

How did CCOC(=O)C1=CCN(S(=O)(=O)c2ccc([N+](=O)[O-])cc2)C1c1ccc(C)cc1 (stereo unspecified) do in these assays?
HCMV antiviral: inactive

Results for Cc1cc(Cl)ccc1OCC(=O)Nc1cccc(S(=O)(=O)N2CCCC2)c1 ?
Pf growth 96h: inconclusive; SARS PLP yeast: inactive; HCMV antiviral: inconclusive; HCV inh: 7.94µM; Pf growth 48h: inconclusive; Sm TGR inh: inactive

What do the screens show for `O=C(NC1CCCCC1)NC1CC2CCCC(C1)N2C1CCCC1` (stereo unspecified)?
Pf growth 96h: 13.1µM; SARS PLP yeast: inactive; HCMV antiviral: inactive; HCV inh: inactive; Pf growth 48h: inactive; Sm TGR inh: inactive

How did CC(=O)N1N=C(c2ccccc2)CC1c1ccccc1 (stereo unspecified) do in these assays?
Pf growth 96h: inconclusive; SARS PLP yeast: inactive; HCMV antiviral: inactive; HCV inh: inactive; Pf growth 48h: inactive; Sm TGR inh: inactive

What do the screens show for `CN(Cc1cnc2nc(N)nc(N)c2n1)c1ccc(C(=O)NC(CCC(=O)O)C(=O)O)cc1C(F)(F)F` (stereo unspecified)?
HCMV antiviral: -97; HCV inh: inconclusive

How did C=CCn1cc(C(=O)NCC2CCCO2)c(=O)c2cc(S(=O)(=O)N3CCCCCC3)ccc21 (stereo unspecified) do in these assays?
Pf growth 96h: inactive; SARS PLP yeast: inactive; HCMV antiviral: inactive; HCV inh: inconclusive; Pf growth 48h: 12µM; Sm TGR inh: inactive

Results for Cc1nc2c(ccc3c2ccc2nc(C)sc23)s1 ?
Pf growth 96h: inactive; SARS PLP yeast: inactive; HCMV antiviral: inactive; HCV inh: inactive; Sm TGR inh: inactive

What do the screens show for `CCCCOc1cc(C)nc(NCc2ccccc2)n1`?
Pf growth 96h: inconclusive; SARS PLP yeast: inconclusive; HCMV antiviral: inactive; HCV inh: inactive; Pf growth 48h: 13µM; Sm TGR inh: inactive

Results for C[N+]1(CCCCSc2ccc(O)cc2)CCCCC1 ?
Pf growth 96h: inactive; SARS PLP yeast: inactive; HCMV antiviral: inconclusive; HCV inh: inactive; Pf growth 48h: 9.3µM; Sm TGR inh: inactive

What do the screens show for `Cc1cc(C(=O)CN2CC(C)OC(C)C2)c(C)n1-c1ccccc1` (stereo unspecified)?
Pf growth 96h: inactive; SARS PLP yeast: inactive; HCMV antiviral: inactive; HCV inh: inactive; Pf growth 48h: inactive; Sm TGR inh: 45µM

How did CC(=O)c1ccc(NC(=O)CSc2ccc(-c3ccc(-n4cccn4)cc3)nn2)cc1 do in these assays?
Pf growth 96h: inactive; SARS PLP yeast: inactive; HCMV antiviral: inactive; HCV inh: inactive; Pf growth 48h: inactive; Sm TGR inh: inactive

High-throughput results as filed in PubChem.
